The list is a sample of the results.
aSyn 5UTR act: Activators via SNCA 5'UTR binding, MLPCN. alpha-synuclein 5'UTR reporter, activators screen. activity score, % (tested at 7.5 µM), hits read low. 300,000 tested, 7.1% active. AID 1814; in the data active = activity score below about -60%
An asterisk follows results filed as active.

SMILES	aSyn 5UTR act
C/C1=C\[C@@H](C)C/C=C/[C@H]2[C@@H]3O[C@]3(C)[C@@H](C)[C@H]3[C@H](Cc4c[nH]c5ccccc45)NC(=O)[C@]32C(=O)/C=C/C(=O)[C@@H]1O	81
COc1cccc(OCc2cc(C(=O)N3C[C@H]4C[C@@H](C3)c3cccc(=O)n3C4)no2)c1	-174*
COc1ccc(-c2nc3ccccc3c(=O)o2)cc1	-65*
Fc1ccc(C(OCCN2CCN(CCCc3ccccc3)CC2)c2ccc(F)cc2)cc1	106
CCCCCCCCCCCCCCCC[N+](C)(C)C	98
CC(C)c1ccc(N2C(=O)NC(=O)/C(=C/C=C/c3ccco3)C2=O)cc1	-130*
COC(=O)C[C@]1(C(=O)OC)CN(C#N)N(c2ccc(Cl)cc2)C12c1ccccc1-c1ccccc12	96
N#Cc1cc2c(nc1SCC(=O)Nc1ccc(Cl)cc1)C1CCN2CC1	-159*
N#Cc1cc2c(nc1SCC(=O)Nc1cc(Cl)ccc1Cl)C1CCN2CC1	-140*
Cc1ccc(-c2nc3ccc(Cl)cc3n2OC(=O)N(C)C)cc1	-129*
C=C(C=O)CC1CC(O)[C@]2(C)OC3CC4OC5C[C@]6(C)O[C@]7(C)CCC8OC9C[C@]%10(C)OC%11C(C)=CC(=O)OC%11CC%10OC9C[C@@H](C)C8OC7CC6O[C@]5(C)CC5OC5C4OC3CC2O1 (stereo not given in full)	114
O=Cc1cn(Cc2ccc([N+](=O)[O-])cc2)c2ccccc12	72
O=C1NC(=O)N(Cc2ccc(F)cc2)C(=O)/C1=C\C=C\c1ccco1	-270*
CCC(=NCCC1=CCCCC1)c1c(O)[nH]c(=O)[nH]c1=O	48
Cc1cc(NC(=O)CCl)nn1C	-94*
CCCCCn1c(=O)c(C(=O)Nc2ccccn2)c(O)c2ccccc21	65
O=c1nc(/C=C/c2ccc(Cl)cc2Cl)cc(C(F)(F)F)[nH]1	-64*
Cc1cc(C)cc(N2C(=O)NC(=O)/C(=C\C=C\c3ccco3)C2=O)c1	-116*
Cc1cc(C(=O)Nc2ccc3c(c2)OCCO3)nn1C(C)(C)C	-136*
Cc1cccc(Cn2cc(C=O)c3ccccc32)c1	68
Cc1nc2ccccc2c(=O)n1-c1ccc(Br)cn1	-176*
CC(Cc1ccccc1)N1Cc2ccccc2C1 (stereo not given)	-65*
N#CSCC(=O)N1c2ccccc2CCc2ccccc21	-84*
O=C(Nc1cccc(Cl)c1)OC1CN2CCC1CC2 (stereo not given)	-64*
CCCCCCC[n+]1ccc(-c2cc[n+](CCCCCCC)cc2)cc1	92
SMILES	aSyn 5UTR act
O=C(Nc1ccc2c(c1)OCO2)c1cn(Cc2ccc(F)cc2)nn1	-76*
O=c1[nH]c(=S)[nH]c(O)c1N=Nc1ccc2c(c1)OCO2	-74*
Cc1ccc(/C=C2\C(=O)NC(=S)N(c3ccc(F)cc3)C2=O)s1	-116*
CCCCN=C[C@]12CCC(O)CC1(O)CCC1[C@@H]2CC[C@]2(C)[C@H](C3C=CC(=O)O3)CCC12O (stereo not given in full)	96
CCC(=O)N1CC(=O)Nc2ccc(Br)cc2C1c1ccccc1 (stereo not given)	-71*
Nc1c2c(nc3sc4c(c13)CCCCC4)CCCC2	-139*
Cn1ccc(NC(=O)CCl)n1	-70*
N=C1c2ccccc2CN1NC(=O)c1ccc(F)cc1	-62*
Cc1ccc(N2C(=O)NC(=O)/C(=C/C=C/c3ccco3)C2=O)cc1	-76*
Cc1ccc(-c2cc(-c3ccc(C)cc3)[n+](-c3ccccc3)c(-c3ccc(C)cc3)c2)cc1	76
O=C1NC(=O)N(Cc2ccccc2)C(=O)/C1=C/C=C/c1ccco1	-296*
CN(C)c1ccc(C(=O)N/N=C/C23CC[C@@H](O)CC2(O)CC[C@@H]2[C@@H]3CCC3(C)C(C4=CC(=O)OC4)CCC23O)cc1 (stereo not given in full)	95
Cc1nn(CC(C)C)c(Cl)c1C(=O)NC1CCC(C)CC1 (stereo not given)	-123*
CN1CCC(N(C)c2nc(-c3ccc([N+](=O)[O-])cc3)nc3ccccc23)CC1	75
CC/C=C/CC(=O)N[C@@H](c1ccccc1)[C@@H](O)C(=O)O[C@H]1C[C@@]2(O)[C@@H](OC(=O)c3ccccc3)C3[C@](C)(C(=O)[C@H](OC(C)=O)C(=C1C)C2(C)C)[C@@H](O)C[C@H]1OC[C@@]31OC(C)=O (stereo not given in full)	77
O=C(NC1(C(F)(F)F)Oc2ccc(Cl)cc2O1)N1CCC2(CC1)OCCO2 (stereo not given)	-73*
Cc1ccc(N2C(=O)NC(=O)C3(Cc4ccccc4N4CCN(c5ccccc5)CC43)C2=O)cc1 (stereo not given)	-71*
Nc1ccccc1C(=O)OCC(=O)N1CCc2ccccc21	-168*
Cc1cc(C(=O)CS(=O)(=O)c2ccccc2)cc(C)c1OC(=O)N(C)C	-71*
CC(=O)c1ccc(-c2ccccc2)cc1	-81*
COc1ccc(-c2cc(=Nc3cccc(C(=O)O)c3)c3cc(C)ccc3o2)cc1	-81*
CN1C(=O)C(Cc2ccc(OCc3ccccc3)cc2)C(=O)N(C)C1=O	-105*
CCCCCn1c(=O)c(C(=O)NCc2ccncc2)c(O)c2ccccc21	65
Cc1cc(N=Nc2ccccc2C)ccc1N	-103*
CCN(CC)C(=O)c1ccc(NC(=O)c2cccc(F)c2)cc1	-80*
SMILES	aSyn 5UTR act
CCC(=Nc1cc(OC)ccc1OC)c1c(O)[nH]c(=O)[nH]c1=O	71
Cc1ccc2nc(N3CCC(C(=O)N4CCC5(CC4)OCCO5)CC3)sc2c1	-78*
C/C(=N\N1CCCCC1)c1c(O)[nH]c(=O)[nH]c1=O	58
COc1ccc(OC)c(/C=N/OC(=O)Nc2ccc(Cl)cc2)c1	-63*
Cn1cnc([N+](=O)[O-])c1Sc1ccc([N+](=O)[O-])cc1	-66*
COc1ccc2c(c1)/C(=C/c1cnc[nH]1)C(=O)N2	-62*
CC(Cc1ccccc1)NC(=O)NC(C)Cc1ccccc1 (stereo not given)	-134*
C=C1C(=O)O[C@@H]2C[C@@H](C)[C@H]3C=CC(=O)[C@]3(O)C[C@@H]12	-117*
CC1CCN(CC(=O)c2ccc3c(c2)OCCO3)CC1	-77*
CCN(CC)C(=O)c1ccc(NC(=O)Nc2ccccc2F)cc1	59
CC(=O)O[C@@]12CO[C@@H]1C[C@@H](O)[C@@]1(C)C(=O)[C@H](O)C3=C(C)[C@@H](OC(=O)[C@H](O)[C@@H](NC(=O)c4ccccc4)c4ccccc4)C[C@@](O)([C@@H](OC(=O)c4ccccc4)C12)C3(C)C (stereo not given in full)	113
CN(C)c1ccc(-[n+]2c(-c3ccccc3)cc(-c3ccccc3)cc2-c2ccccc2)cc1	84
CN(C)C(=O)Oc1ccc2c(c1)O/C(=C\c1ccc(Cl)cc1)C2=O	-87*
CC(=O)c1ccc(OC(=O)N(C)c2ccccc2)cc1	-66*
O=[N+]([O-])c1ccc(NC2CCCC2)c2ccncc12	58
CC(C)(C)C(=O)c1cn(CC(=O)NCc2ccco2)c2ccccc12	-143*
CN(C)C(=O)Oc1cccc(-c2cn3cc(Cl)ccc3n2)c1	-82*
CCN1C(=O)C(=C2C=C(C)OC(C)=C2)C(=O)N(CC)C1=S	-75*
COc1cc(/C=C(/C)[N+](=O)[O-])ccc1OCc1ccccc1Cl	-134*
Cc1cc(C(=O)Nc2ccccc2)nn1C(C)(C)C	-112*
CN(C(=O)Oc1ccc(C(C)(C)C)cc1)c1ccccc1	-106*
CCCCCCn1c(=O)c(C(=O)Nc2cnccn2)c(O)c2ccccc21	67
